Screening results as filed in PubChem BioAssay.
PLK1 PBD block: inhibitors of human PLK1 polo-box domain binding. Plk1 PBD binding of FITC phosphopeptide, fluorescence polarization. actives 2.8% (n = 360,000). Potency, µM, actives largely listed as inhibitors. AID 720504. P53350; note: series mostly up to about 57 µM; nearly all actives have a fitted effect of over 65% in size
BAZ2B block: BAZ2B (human) inhibition; Q9UIF8; AlphaScreen BAZ2B-H3K14Ac peptide displacement; Potency, µM (top dose mostly 114 µM), most hits filed as inhibitors; actives 4.4% (n = 360,000); AID 504333; note: nearly all actives have a fitted effect of over 60% in size
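Inhibition is scored as reduced AlphaScreen emission. The BAZ2B/b-H3(5-23)K14Ac complex (50 nM each) in PBS pH 7.4, 0.01% Tween-20 meets compound (up to 110 uM) for 30 min at RT before bead addition.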
HP1b chromo inh: inhibitors of HP1-beta chromodomain binding to methylated histone tails | P83916 | Potency, µM (titrated, usually from 114 µM), usual class: inhibitors | actives 0.56% (n = 390,000) | AlphaScreen HP1-beta / biotin-H3K9me3 peptide binding; note: nearly all actives have a fitted effect of over 70% in size
Target sequence (P83916 whole entry, looked up): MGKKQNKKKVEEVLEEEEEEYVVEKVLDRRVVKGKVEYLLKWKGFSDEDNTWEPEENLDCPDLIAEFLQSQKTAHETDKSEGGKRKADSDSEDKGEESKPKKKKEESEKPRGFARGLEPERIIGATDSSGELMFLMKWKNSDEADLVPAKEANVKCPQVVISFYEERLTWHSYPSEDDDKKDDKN
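AlphaScreen: HP1-beta (50 nM) preformed 30 min with biotin-H3(1-18)K9me3 peptide (50 nM) in PBS pH 7.4, 0.01% Tween-20. Compound added for 30 min at RT, then streptavidin donor/nickel chelate acceptor beads (10 ug/mL) for 30 min.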
G9a inh: G9a (human) methyltransferase inhibition; Q96KQ7; G9a H3K9 monomethylation, AlphaScreen, 2 h; Potency, µM (doses to about 102 µM), hits mostly inhibitors; actives 8.8% (n = 350,000); note: nearly all actives have a fitted effect of over 75% in size
Target sequence (Q96KQ7 913-1193 limits assumed): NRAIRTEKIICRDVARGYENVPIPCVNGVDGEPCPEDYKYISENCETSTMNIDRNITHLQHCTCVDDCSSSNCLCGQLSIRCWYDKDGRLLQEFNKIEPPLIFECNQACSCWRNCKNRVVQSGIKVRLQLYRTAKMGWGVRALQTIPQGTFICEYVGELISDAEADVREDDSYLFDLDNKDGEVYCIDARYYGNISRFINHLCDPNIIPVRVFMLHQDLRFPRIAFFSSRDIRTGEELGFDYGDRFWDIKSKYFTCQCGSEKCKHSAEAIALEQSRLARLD
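Quantitative HTS format: methyltransferase activity on a biotin-tagged H3K9 peptide is measured by AlphaScreen, using a rabbit anti-monomethyl-H3K9 antibody with streptavidin donor and anti-IgG acceptor beads. Final levels are 20 nM enzyme, 500 nM peptide, 20 uM SAM; 2 h RT.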
PI5P4Ka inh: PI5P4K alpha (human) kinase inhibition. PI5P4Kalpha enzyme, ADP-Glo luminescence, 60 min; active compounds read low. max response, %. actives 1.2% (n = 330,000). P48426. AID 652105; active = max response of -50% or lower; inconclusive = between -30% and -50%; inactive = -30% or higher; note: value at the top dose of about 77 µM
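qHTS, 1536-well: enzyme/substrate mix, compound by pin tool, 5 microM ATP final; RT 60 min; ADP-Glo reagents 1 (45 min) then 2 (30 min); luminescence.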
JMJD2A Tudor: inhibitors of human JMJD2A Tudor domain | AlphaScreen JMJD2A-Tudor / H3K4me3 peptide binding | Potency, µM (top dose mostly 114 µM), usual class: inhibitors | actives 4.4% (n = 390,000) | AID 504339; note: nearly all actives have a fitted effect of over 50% in size
A number is an active result; i = inactive; ? = inconclusive; nt = not tested or not shown; ! = not active in a repeat; [ ] = another dose, or the depositor's remark. Rows were chosen to be rich in hits. Some 12% of all compounds tested hit in one or more screens of this group. Unless noted, calls come from the whole dose curve; as a rule, active = well fitted curve in the direction sought with a large enough effect; inconclusive = small, poorly fitted or top-dose-only effect, or another doubt; inactive = no such curve, though single readings can be large; an effect the other way counts as inactive or inconclusive.

SMILES	PLK1 PBD block	BAZ2B block	HP1b chromo inh	G9a inh	PI5P4Ka inh	JMJD2A Tudor
CCCCNC(=O)CCCn1c(=O)c2ccccc2n(CC(=O)Nc2ccccc2OCC)c1=O	nt	i	i	i	nt	i
CCOc1cccc(/C=N/NC(=S)Nc2ccccc2[N+](=O)[O-])c1O	i	11µM	i	i	i	?
CC(=O)Oc1ccc(/C=C2/C(=O)N(c3ccccc3)N=C2C)cc1	2.1µM	?	i	?	i	?
O=C(COC(=O)CNC(=O)c1cccc(Br)c1)Nc1nnc(-c2ccccc2)o1	i	i	i	i[12.7 µM]	i	i
Cc1cc(-c2c(C)[nH]n(-c3ccc(Cl)cc3)c2=O)n(-c2ccccc2)n1	i	i	i	i	i	i
CCOCC(O)CNc1ccccc1 (centres undefined)	i	i	i	i	i	i
C/C(=N/NS(=O)(=O)c1ccc(C(C)C)cc1)c1ccncc1	?	i	i	nt	i	i
CSc1ccc(CN2CCC(Cc3ccccc3)CC2)cc1	i	70.8µM	i	7.08µM	i	35.5µM
COC(=O)c1cc(NC(=O)c2cccs2)ccc1N1CCOCC1	26.7µM	i	i	?	i	50.1µM
O=C(O)c1ccccc1NS(=O)(=O)c1ccc(NN=Cc2ccc(F)cc2)c([N+](=O)[O-])c1	24µM	nt	?	nt	-58	45µM
S=c1[nH]nc(-c2ccc3ccccc3n2)n1-c1ccc2ncccc2c1	i	?	i	2µM	i	i
O=C(N/N=C/c1cc(Br)c(Br)s1)c1ccncc1	i	i	i	i	i	i
Cc1ccc(C(=O)N2CCCC2)cc1S(=O)(=O)Nc1cccc(C)c1C	i	i	i	i	i	i
Cc1ccc(S(=O)(=O)CCC(=O)Nc2nnc(-c3cccs3)o2)cc1	i	?	i	i	i	11µM
O=C(NCCc1ccccc1)C(=O)NCC(c1ccc2c(c1)OCO2)N1CCOCC1 (centres undefined)	nt	i	i	i	nt	i
CCO/C(C)=N/Oc1cnc2ccccc2c1	i	nt	nt	nt	i	nt
O=c1[nH]c(CSc2nnc(Nc3ccccc3)s2)nc2ccccc12	27µM	i	i	i	i	?
CCOC(=O)c1[nH]c2ccccc2c1NC(=S)Nc1cc(C)ccc1C	?	?	i	44.7µM	i	?
CCOC(=O)/C=C/C(=O)Nc1cccc([N+](=O)[O-])c1	3.36µM	?	?	?	i	?
Cc1ccc(C(=O)CSC2=NC(N)=C(C#N)C3(CCCCC3)C2C(N)=O)cc1 (centres undefined)	?	i	?	40µM	i	?
Cc1c(S(=O)(=O)N2CCc3ccccc3C2)c(=O)n(C)c(=O)n1C	i	i	i	50µM	i	i
Cc1cccc(OCC(=O)N2CCN(C(=O)c3ccco3)CC2)c1	37.7µM	i	i	i	i	i
COc1cccc(CNC(=O)Cn2c(=O)cc(C)c3c(C)nn(C)c32)c1OC	nt	i	i	i	nt	i
Cc1c(C(=O)N2CCC(C)CC2)c(S(=O)(=O)NCc2ccc(Br)cc2)c(C)n1C	nt	i	i	i[12.7 µM]	nt	i
CCOc1ccc2nc(NS(C)(=O)=O)sc2c1	?	i	i	7.1µM	i	i
SMILES	PLK1 PBD block	BAZ2B block	HP1b chromo inh	G9a inh	PI5P4Ka inh	JMJD2A Tudor
Nc1ccccc1C(=O)C[C@@H](N)C(=O)O	nt	nt	nt	i	nt	nt
Cn1cccc1CC(=O)NNC(=S)Nc1ccc(Cl)cc1Cl	i	?	i	45µM	i	i
COc1ccc2[nH]c(C(=O)O)c(CCC(=O)O)c2c1	i	i	i	?	i	i
Nc1ccccc1SCc1ccccc1Cl	15µM	i	i	?	i	i
CCN(Cc1nc(-c2cccc(C)c2)no1)S(=O)(=O)c1ccc(C)cc1	nt	i	i	i	nt	i
O=C(NNC(=O)C1CC1)c1cc(=O)[nH]c2ccccc12	i	nt	i	nt	i	i
COC(=O)c1ccc(CN2C(=O)c3ccccc3S2(=O)=O)cc1	i	i	i	i	nt	i
O=C(Cc1csc(-c2cccc(Cl)c2)n1)Nc1cccc(S(=O)(=O)NC2=NCCC2)c1	i	i	i	14µM	i	i
CC(=O)N(C1CC(C)C(C#N)(C#N)C1(C#N)C#N)N(C)C (centres undefined)	2.4µM	i	i	13µM	i	i
O=C1C=CC(=O)N1c1cccc2cccnc12	i	nt	i	nt	-62.3	i
COc1cccc(CSC(C(=O)O)c2ccccc2)c1 (centres undefined)	i	nt	nt	nt	i	nt
O=[N+]([O-])c1cc(C(F)(F)F)cc([N+](=O)[O-])c1NCCCN1CCOCC1	i	i	i	i	i	i
Cc1nc(C)c(C(=O)OCC(=O)Nc2cccc(C)c2C)s1	i	i	i	i	i	i
N#CC(C#N)=C1C=CC=CN1/C(=C\c1ccco1)C(=O)c1ccc(-c2ccccc2)cc1	i	?	i	i	?	i
Cc1ccc([N+](=O)[O-])cc1NC(=O)CN1CCCCC1	i	i	i	i[0.501 µM]	i	i
